Source: the supplement of paper PMC6763611

Tested on: Plasmodium falciparum NF54
Assay: growth inhibition relative to untreated control; higher = more inhibition
Settings: 72 h
Procedure, shortened: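 In dark 96-well half-area plates, each well held 100 μL of P. falciparum NF54 ring-stage culture at 1% parasitemia and 1% hematocrit. The cultures received a single test-compound dose of 5 μM or 1 μM and were kept at 37 °C for 72 h, in minimal RPMI either plain or enriched with folate (2.2 μM), pABA (7.3 μM), pHBA (7.3 μM), tyrosine (111 μM), phenylalanine (90 μM) and tryptophan. SYBR Green staining gave growth inhibition, expressed against untreated wells, with uninfected erythrocytes serving as the background.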

[1] = 1 µM, MM + chorismate end-products (CM screening medium)
[2] = 5 µM, MM + chorismate end-products (CM screening medium)

O=C(CCC1CCCCC1)Nc1cccc(-c2nnc(-c3ccco3)o2)c1
growth inhibition [1]: 14.2% | growth inhibition (1 µM, minimal medium (MM)): 9.19% | growth inhibition [2]: < 0% | growth inhibition (5 µM, minimal medium (MM)): < 0%

O=C(Nc1cccc(Cl)c1)c1cnc(N2CCN(c3ccncc3)CC2)c(Cl)c1
growth inhibition [1]: 90.3% | growth inhibition (1 µM, minimal medium (MM)): > 100% | growth inhibition [2]: 99.9% | growth inhibition (5 µM, minimal medium (MM)): 87.9%

CCOC(=O)c1cc(-c2csc(Nc3c(C)cc(C)cc3C)n2)on1
growth inhibition [1]: 12.2% | growth inhibition (1 µM, minimal medium (MM)): 20.5% | growth inhibition [2]: 34.3% | growth inhibition (5 µM, minimal medium (MM)): < 0%

CNc1cc(C)nc(C2CN(C(=O)c3n[nH]c4ccccc34)CCO2)c1 (stereo not given)
growth inhibition [1]: 16.4% | growth inhibition (1 µM, minimal medium (MM)): 10.7% | growth inhibition [2]: 41.7% | growth inhibition (5 µM, minimal medium (MM)): 21.7%

CC(C)(C)OC(=O)N1CCN(c2nccc(-c3ccc(-c4ccc(Cl)cc4)s3)n2)CC1
growth inhibition [1]: < 0% | growth inhibition (1 µM, minimal medium (MM)): 2.86% | growth inhibition [2]: 64.1% | growth inhibition (5 µM, minimal medium (MM)): 11.6%

O=C(OCc1ccccc1)N1CCC(c2cc(-c3ccncc3)c(-c3ccc(F)cc3)[nH]2)CC1
growth inhibition [1]: 62.4% | growth inhibition (1 µM, minimal medium (MM)): 62.7% | growth inhibition [2]: 98.3% | growth inhibition (5 µM, minimal medium (MM)): 64.2%

O=C(NCc1ccoc1)N1CCN(Cc2ccc3c(c2)OCO3)CC1
growth inhibition [1]: < 0% | growth inhibition (1 µM, minimal medium (MM)): 6.98% | growth inhibition [2]: < 0% | growth inhibition (5 µM, minimal medium (MM)): < 0%

O=C(C1CCCCC1)N1CC(=O)N2CCc3ccccc3C2C1 (stereo not given)
growth inhibition [1]: < 0% | growth inhibition (1 µM, minimal medium (MM)): 15.5% | growth inhibition [2]: 0.306% | growth inhibition (5 µM, minimal medium (MM)): < 0%

c1ccc(-c2[nH]c3ccccc3c2C(c2ccccn2)N2CCCC2)cc1 (stereo not given)
growth inhibition [1]: 3.66% | growth inhibition (1 µM, minimal medium (MM)): 5.9% | growth inhibition [2]: 43.6% | growth inhibition (5 µM, minimal medium (MM)): < 0%

COc1cc2ncnc(NC3CCN(Cc4ccccc4)CC3)c2cc1OC
growth inhibition [1]: 98.1% | growth inhibition (1 µM, minimal medium (MM)): 95.5% | growth inhibition [2]: 99.3% | growth inhibition (5 µM, minimal medium (MM)): 92.2%

CC(C)/N=c1\cc2n(-c3ccc(Cl)cc3)c3ccccc3nc-2cc1Nc1ccc(Cl)cc1
growth inhibition [1]: 91.5% | growth inhibition (1 µM, minimal medium (MM)): 89.1% | growth inhibition [2]: 90% | growth inhibition (5 µM, minimal medium (MM)): 94.1%

O=C1[C@@H](Oc2ccccc2)[C@@H](c2ccc(Cl)cc2)N1CCn1cnc2c(NCc3ccccc3)ncnc21
growth inhibition [1]: < 0% | growth inhibition (1 µM, minimal medium (MM)): 22.4% | growth inhibition [2]: < 0% | growth inhibition (5 µM, minimal medium (MM)): 7.4%

C[C@H]1COc2c(N3CCN(C)CC3)c(F)cc3c(=O)c(C(=O)O)cn1c23
growth inhibition [1]: 17.1% | growth inhibition (1 µM, minimal medium (MM)): < 0% | growth inhibition [2]: 5.29% | growth inhibition (5 µM, minimal medium (MM)): 15.8%

Cc1ccc(NC(=O)c2nc[nH]c2C(=O)Nc2nc3ccccc3[nH]2)c(C)c1
growth inhibition [1]: 31% | growth inhibition (1 µM, minimal medium (MM)): 49.8% | growth inhibition [2]: 26.8% | growth inhibition (5 µM, minimal medium (MM)): 80.9%

O[C@@H](c1cc(C(F)(F)F)nc2c(C(F)(F)F)cccc12)[C@H]1CCCCN1
growth inhibition [1]: 94.5% | growth inhibition (1 µM, minimal medium (MM)): 94.9% | growth inhibition [2]: 91.5% | growth inhibition (5 µM, minimal medium (MM)): 85.5%

CC(C)(C)n1nc(-c2ccccc2)c2c(N)ncnc21
growth inhibition [1]: 20.8% | growth inhibition (1 µM, minimal medium (MM)): 20.3% | growth inhibition [2]: 38.5% | growth inhibition (5 µM, minimal medium (MM)): < 0%

Cc1[nH]c2cc(F)cc(F)c2c(=O)c1-c1ccc(Oc2ccc(OC(F)(F)F)cc2)cc1
growth inhibition [1]: 98.6% | growth inhibition (1 µM, minimal medium (MM)): 97.7% | growth inhibition [2]: 87.3% | growth inhibition (5 µM, minimal medium (MM)): > 100%

COc1ccc(-c2nnc3ccc(-c4cccc(C(C)C)c4)cn23)cc1OC
growth inhibition [1]: 9.51% | growth inhibition (1 µM, minimal medium (MM)): 3.89% | growth inhibition [2]: 33.1% | growth inhibition (5 µM, minimal medium (MM)): < 0%

O=C(c1[nH]nc2c1CCCC2)N1CCN(Cc2ccc3c(c2)OCO3)CC1
growth inhibition [1]: < 0% | growth inhibition (1 µM, minimal medium (MM)): 13% | growth inhibition [2]: < 0% | growth inhibition (5 µM, minimal medium (MM)): < 0%

Cc1ccc2[nH]c3c(NCCN(C)C)ncnc3c2c1
growth inhibition [1]: 97.6% | growth inhibition (1 µM, minimal medium (MM)): 96.5% | growth inhibition [2]: 98.1% | growth inhibition (5 µM, minimal medium (MM)): 95.7%

CCN(CC)CCCCCCNc1cc(OC)cc2c(C)ccnc12
growth inhibition [1]: 93.3% | growth inhibition (1 µM, minimal medium (MM)): 92.8% | growth inhibition [2]: 81.2% | growth inhibition (5 µM, minimal medium (MM)): 91.2%

Cc1cnc(N2CCN[C@@H](Cc3ccccc3)C2)nc1Oc1ccc(-n2ccnc2)cc1
growth inhibition [1]: 93.8% | growth inhibition (1 µM, minimal medium (MM)): 92.3% | growth inhibition [2]: 99.9% | growth inhibition (5 µM, minimal medium (MM)): 98.2%

CCc1nc2ccccc2n1CC(O)COc1cc(C)ccc1Cl (stereo not given)
growth inhibition [1]: 31.1% | growth inhibition (1 µM, minimal medium (MM)): 36.8% | growth inhibition [2]: 98.5% | growth inhibition (5 µM, minimal medium (MM)): 61%

O=C(Nc1ccc(N2CCNCC2)cc1)c1ccn2ncc(-c3cccc(Cl)c3)c2n1
growth inhibition [1]: > 100% | growth inhibition (1 µM, minimal medium (MM)): > 100% | growth inhibition [2]: > 100% | growth inhibition (5 µM, minimal medium (MM)): 99.8%

Nc1nccc2ccc(Oc3ccncc3)cc12
growth inhibition [1]: 73.9% | growth inhibition (1 µM, minimal medium (MM)): 64% | growth inhibition [2]: 68.2% | growth inhibition (5 µM, minimal medium (MM)): 60.1%
